Measured values published in PubChem BioAssay AID894 (National Center for Advancing Translational Sciences (NCATS), 2007).
The campaign covered roughly 150,000 compounds. About 6,500 (4.3%) were called active. Not shown: some 12% with an inconclusive outcome. The list comes from a sample in which actives are over-represented; it also holds similar structures and randomly drawn compounds. Values without a mark were called inactive. Calls come from the whole dose curve; as a rule, active = well fitted inhibition curve with a large enough effect (not every such curve was filed as active); inconclusive = small, poorly fitted or top-dose-only effect, or another doubt; inactive = no such curve, though single readings can be large or run the other way.

What follows are compounds tested against 15-hydroxyprostaglandin dehydrogenase [NAD(+)] (Homo sapiens) (UniProt P15428) (assay: qHTS Assay for Inhibitors of HPGD (15-Hydroxyprostaglandin Dehydrogenase)). Conditions: purified HPGD, NADH fluorescence kinetic, PGE2 substrate; activity change, negative = inhibition: stronger effect = lower value.
Chain of 15-hydroxyprostaglandin dehydrogenase [NAD(+)] (Homo sapiens) (P15428 whole entry, looked up): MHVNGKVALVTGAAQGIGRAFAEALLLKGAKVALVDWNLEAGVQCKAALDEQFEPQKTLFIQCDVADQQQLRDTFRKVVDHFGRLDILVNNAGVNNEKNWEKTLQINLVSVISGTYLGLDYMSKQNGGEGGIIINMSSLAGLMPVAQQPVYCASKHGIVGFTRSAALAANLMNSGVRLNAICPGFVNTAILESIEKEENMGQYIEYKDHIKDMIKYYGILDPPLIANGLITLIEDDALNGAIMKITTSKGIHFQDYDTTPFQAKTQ
In short: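 NADH formation kinetics: reaction with 30 uM PGE2 and 1 mM NAD+ (final), 20 nM enzyme, Tris-HCl pH 8 with Tween 20, after 15 min compound preincubation at room temperature. Fluorescence change, last versus first of five reads.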
% is set by controls: 0 for no effect and ±100 for the full control effect; potency is the fitted concentration of half-maximal effect.

Row | Compound | activity change, negative = inhibition [%] | Potency
1 | Cc1nc2ccccc2c2oc(C(=O)NCC3CCCO3)cc12 (stereo not given) | -26 | 
2 | Cc1cc(=O)oc(C)c1C(=O)N1CCCCC1 | -2.92 | 
3 | CCCCCn1c(SCCC(C)C)nc2c1c(=O)[nH]c(=O)n2C |  | 20 µM (active)
4 | CC(C)Oc1ccc(CCc2n[nH]c(=S)n2Cc2ccccc2)cc1 |  | 10 µM (active)
5 | Cc1ccc(C)c(NC(CC(=O)c2ccccc2)C(=O)OCC(=O)c2cccs2)c1 (stereo not given) | -4.17 | 
6 | CC(C)(C)c1ccc(C(=O)CSc2ncn[nH]2)cc1 |  | 25.1 µM (active)
7 | Cc1ccc(Cn2nnc3c(=O)n(CC(=O)N4CCCCC4)cnc32)cc1 | -22 | 
8 | CC1CCCN(c2ccc(C(=O)NCCc3ccccc3)cn2)C1 (stereo not given) |  | 17.8 µM (active)
9 | CCOC(=O)c1csc(NC(=O)Nc2cccc(OC)c2)n1 | -6.02 | 
10 | S=C(Nc1cccc(Cl)c1)Nc1ccc2cn[nH]c2c1 | -14.3 | 
11 | O=C(c1cccnc1)N(c1cc2sc(=O)oc2c2ccccc12)S(=O)(=O)c1ccccc1 |  | 17.8 µM (active)
12 | O=C(O)C1CCN(c2ncnc3ccc(-c4ccccc4C(F)(F)F)cc23)CC1 |  | 1.26 µM (active)
13 | Fc1cc(F)c2nc(N3CCOCC3)sc2c1 | -12.5 | 
14 | CC(=O)Nc1cc(C(=O)O)ccc1S(=O)(=O)c1ccc(Cl)cc1 | -9.11 | 
15 | O=C(CCCCCNC(=O)c1ccccc1)N/N=C/c1ccccc1 | -2.21 | 
16 | Cc1sc2ncnc(Sc3nc4ccccc4s3)c2c1C | -10.4 | 
17 | CCOC(=O)CSC1=C(C#N)C(c2sccc2C)CC(=O)N1 (stereo not given) | -3.48 | 
18 | CCCCN(CC)C(=O)c1ccccc1Oc1ccccc1 | -9.66 | 
19 | O=C(c1ccc2c(c1)OCO2)N1CCOCC1 |  | 14.1 µM (active)
20 | COc1ccc(C(=O)Nc2c(Cl)cc(Cl)cc2C(=O)N2CCC(C)CC2)cc1 | -13.4 | 
21 | Cc1ccc(C(=O)NCC2CCCO2)o1 (stereo not given) | -12 | 
22 | COC(=O)CCCC1=CC2=CC(=O)C(C)(OC(=O)c3cccs3)C(=O)C2=CN1c1ccc(CO)cc1 (stereo not given) | -7.14 | 
23 | CCn1c(Cc2cccs2)nnc1SCC(=O)c1ccc(C)cc1 |  | 15.8 µM (active)
24 | C=C(C)C(=O)c1ccc(F)cc1 | -9.12 | 
25 | O=C(O)c1cc(Cl)c(Cl)cc1C(=O)Nc1cccc2ncccc12 | -16.7 | 

Row | Compound | activity change, negative = inhibition [%] | Potency
26 | CC1CCN(c2ccc(C(=O)Nc3nnc(C4CC4)s3)cc2[N+](=O)[O-])CC1 | -7.37 | 
27 | CCNC(=S)N(CCc1c(C)[nH]c2ccc(C)cc12)Cc1ccco1 | -13.1 | 
28 | CN(Cc1ccccc1)C(=O)CCc1ccccc1 | -14.5 | 
29 | COc1ccc(OCc2cccc(C(=O)N3CCCC3)c2)cc1 | -28.1 | 
30 | CC(CCc1ccccc1)NC(=O)c1ccc(Br)o1 (stereo not given) |  | 15.8 µM (active)
31 | Cc1cc(-c2ccc(/C=N/n3cnnc3)o2)c([N+](=O)[O-])cc1C |  | 10 µM (active)
32 | CCCc1cc(=O)[nH]c(SCc2ccc(C#N)cc2)n1 |  | 15.8 µM (active)
33 | COCCNC(=O)c1ccccc1NS(=O)(=O)c1ccc(C)c([N+](=O)[O-])c1 | 1.9 | 
34 | O=[N+]([O-])c1c(NCCO)cc(Sc2nc3ccccc3s2)c2nonc12 |  | 11.2 µM (active)
35 | O=C(c1cccc2ccccc12)N1CCN(c2ccccc2F)CC1 | -14.2 | 
36 | CCOc1ccc(S(=O)(=O)NCC2CCCO2)cc1 (stereo not given) | -2.22 | 
37 | Cc1ccc(C(=O)NC(=S)NCCN2CCOCC2)cc1 | -5.64 | 
38 | COc1ccc(N2C(=O)C(CC(=O)Nc3ccc(F)cc3)N(CCc3cccs3)C2=O)cc1 (stereo not given) | -5.46 | 
39 | COCCn1c(=S)[nH]c2cc(C(=O)NCCc3ccc(OC)c(OC)c3)ccc2c1=O | -4.68 | 
40 | CC(C)=C1C2CCC1C1C(=O)N(NC(=O)c3ccco3)C(=O)C21 (stereo not given) | -7.1 | 
41 | O=C(Cc1ccc(-n2c(=O)c3sccc3n(Cc3ccc(F)cc3)c2=O)cc1)NCc1ccco1 | -7.92 | 
42 | COc1ccc(S(=O)(=O)N2CCCCC2)cc1Br | -1.54 | 
43 | O=c1nc2s/c(=C\c3ccco3)c(=O)n2nc1Cc1ccccc1 | -22.5 | 
44 | COCC(C)n1c(C)cc(C(=O)CSc2cc(C)c3ccccc3n2)c1C (stereo not given) | -10.7 | 
45 | CCS(=O)(=O)n1nc(-c2ccccc2)nc1SCc1ccccc1 |  | 14.1 µM (active)
46 | O=C(/C=C/c1ccc(Cl)cc1)N1CCN(c2ccccc2[N+](=O)[O-])CC1 | -15 | 
47 | CC1CCCCN1CC(=O)NCc1ccc2c(c1)OCO2 (stereo not given) |  | 8.91 µM (active)
48 | CCOC(=O)c1c(NC(=O)C2CCN(S(=O)(=O)c3ccc(Cl)cc3)CC2)sc2c1CCCC2 | -27.2 | 
49 | Cc1ccc(C2=NN(C(=O)CSc3nc(N)cc(N)n3)C(c3ccco3)C2)cc1 (stereo not given) | -20.9 | 
50 | O=C(NN1C(=O)C2C3C=CC(O3)C2C1=O)c1ccncc1 (stereo not given) | 2.88 | 

Row | Compound | activity change, negative = inhibition [%] | Potency
51 | Cc1cc(NC(=O)COC(=O)COc2ccc(Cl)cc2C)c([N+](=O)[O-])cc1C | -9.4 | 
52 | Cc1nnc(SCC(=O)N2CCOCC2)[nH]c1=O | -12.2 | 
53 | C/C=C/c1ccc(OCCOc2ccc(C=O)cc2OC)c(OC)c1 | -16.6 | 
54 | COC(=O)Cc1ccc(N(Cc2ccccc2F)S(=O)(=O)c2ccc(Br)cc2)cc1 | -19.6 | 
55 | Cc1nnc(-c2ccc(Oc3ccc(C)c(C)c3)c([N+](=O)[O-])c2)o1 |  | 10 µM (active)
56 | CCCCS(=O)(=O)N1C2=NC(C(=O)OC)=C(C(=O)OC)[C@@H]3N(Cc4ccccc4)c4ccccc4[C@]23C[C@H]1C(=O)OC | -6.02 | 
57 | COc1cc(NS(=O)(=O)c2ccccc2)ccc1-n1nc(C)cc1C | -3.88 | 
58 | O=C(Nc1ccccc1)Nc1ccccc1C(=O)NCc1ccco1 | -6.05 | 
59 | CCCCNC(=O)C(=O)c1ccccc1NC(C)=O | -11.5 | 
60 | O=C(Nc1ccc2c(c1)OCCO2)c1ccncc1 | -1.78 | 
61 | Cc1ccc(SCC(=O)Nc2ncc(C)s2)cc1 | -20.4 | 
62 | Cc1ccc(C(C)C)cc1OCCN1CCCC1 | 7.86 | 
63 | COCCOC(=O)c1sc(=S)n(CCOC)c1N |  | 28.2 µM (active)
64 | Cn1cc(CCC(=O)NCc2ccc3c(c2)OCO3)c2ccccc21 | -17.1 | 
65 | C=CCn1c(CSc2nc3ccccc3s2)nnc1SCC(=O)NCc1ccco1 |  | 17.8 µM (active)
66 | CCCc1nc(SCC(=O)Nc2ccc(S(=O)(=O)N(C)C)cc2)c2ccccc2n1 | -22.1 | 
67 | Cc1ccccc1Nc1nc(N)nc(CSc2ccccc2)n1 | -2.99 | 
68 | CCCCNC(=O)CSc1nc2ccc(NC(=O)CSc3nnc(N)s3)cc2s1 |  | 5.01 µM (active)
69 | Cc1cc(C(=O)Nc2c(C)nn(Cc3ccccc3)c2C)on1 | -12.9 | 
70 | O=C(O)c1cccc(N=NN2CCCCCC2)c1 | -9.76 | 
71 | CCCSc1nc2c(c(=O)n(C)c(=O)n2C)n1Cc1ccc(C)cc1 | -7.96 | 
72 | C=C(C)c1cccc(C(C)(C)NC(=O)NC2CCCC2)c1 | -3.62 | 
73 | CCCn1c(C(O)c2ccc(OCC)cc2)nc2ccccc21 (stereo not given) | -9.25 | 
74 | Cc1ccc(-c2noc(-c3ccccc3C(=O)NCC3CCCO3)n2)cc1 (stereo not given) | -6.63 | 
75 | Cc1cc(C)cc(Oc2nc3c(C)cccn3c(=O)c2/C=C(\C#N)C(=O)NC2CCS(=O)(=O)C2)c1 (stereo not given) | -10.8 | 

Row | Compound | activity change, negative = inhibition [%] | Potency
76 | CCOP(=O)(OCC)C(Nc1cccc(C)c1)c1ccc(F)cc1 (stereo not given) | -7.61 | 
77 | O=C(Nc1cccc2ncccc12)C(Cl)(Cl)Cl | -18.4 | 
78 | Cc1cccc(C(=O)NC(=S)N2CCN(c3ccc([N+](=O)[O-])cc3)CC2)c1 | -19.1 | 
79 | CN(CC(=O)NCCc1ccccc1)S(=O)(=O)c1cnc[nH]1 | -0.3 | 
80 | CCOc1cc(/C=N/O)cc(Br)c1OC | -21.3 | 
81 | O=C(Cn1cnc2c(cnn2-c2ccccc2)c1=O)NCc1ccccc1 | -9.12 | 
82 | CC1=C(C)CC2C(=O)N(c3cccc4ccccc34)C(=O)C2C1 (stereo not given) |  | 25.1 µM (active)
83 | CC1(c2ccccc2)CC(C)(C)N(C(=O)c2cc([N+](=O)[O-])cc([N+](=O)[O-])c2)c2ccccc21 (stereo not given) | -4.13 | 
84 | Cn1c(=O)[nH]c(=O)c2c1nc(Br)n2CCCCSc1nc2ccccc2o1 |  | 25.1 µM (active)
85 | N#Cc1ccsc1NC(=O)CN1CCN(S(=O)(=O)c2cc(Cl)ccc2Cl)CC1 | -24.3 | 
86 | CCCC(C)C(=O)OCC(=O)Nc1c(Br)cc(C)cc1Br (stereo not given) | -2.73 | 
87 | Cc1cc([N+](=O)[O-])ccc1NC1CCCC1 | -16.1 | 
88 | O=C(NC(=S)Nc1cc(C(F)(F)F)ccc1N1CCOCC1)c1ccc(-c2cccc(Cl)c2)o1 | -5.6 | 
89 | O=C(c1ccc2c(c1)OCO2)N1CCN(C(=O)c2ccco2)CC1 | -11.7 | 
90 | CCc1ccccc1NC(=O)c1cccs1 | -5.77 | 
91 | Cc1ccc2[nH]cc(CCCN3C(=O)c4ccccc4C3=O)c2c1 | -4.52 | 
92 | Cc1cc(NC(=O)Nc2ccccc2)n(-c2ccccc2)n1 | -0.703 | 
93 | COCCNC(=S)N/N=C/c1c(C)[nH]c2ccccc12 | -19.3 | 
94 | Cc1cc(NS(=O)(=O)c2ccccc2)no1 | -11.9 | 
95 | C/C(=N\NS(=O)(=O)c1ccc(Cl)cc1)c1ccc(NC(=O)c2ccco2)cc1 | -18.3 | 
96 | N#Cc1ccc(N2Cc3ccccc3/C2=N/C(=O)Nc2ccc(Cl)cc2)cc1 | -24.3 | 
97 | CCC(C)(C(=O)Nc1ccccc1C)N(C(=O)CNC(C)=O)c1ccc(C)cc1 (stereo not given) | 1.96 | 
98 | COCCNC(=O)COc1ccccc1C | -18.6 | 
99 | CCOc1ccc(NC(=O)CSc2ncnc3c2sc2ccccc23)cc1 | -9.21 | 
100 | CN(C)c1cc2c(Nc3ccc4c(cnn4Cc4ccccc4)c3)ncnc2cn1 |  | 12.6 µM (active)
